# Out of some 5,500 compounds screened, about 2,000 (36%) were called active. Another 18% or so got no clear call; they are omitted. Some of the results follow. A number with no mark means an inactive call. Rule as the data show it: active = normalized growth mostly below about 0.91 (no sharp cut-off); inconclusive = no clear call, values can overlap the other calls; inactive = mostly above about 0.92.
# Assay: chemical genetic growth profiling, strain panel (AID 1159580);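 also: tested at 20 µM; growth read once vehicle control cultures reached saturation at 30 °C; 1 = growth at the plate median or of vehicle wells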
# Conditions: S. cerevisiae deletion strains, growth OD
compound,measurement,setting,value
CCCCCCNC(=O)n1cc(F)c(=O)[nH]c1=O,normalized growth,"locus YAL021C, strain ccr4, stronger effect = lower value",0.934
same,normalized growth,"locus YAL026C, strain drs2, stronger effect = lower value",0.849 (active)
same,normalized growth,"locus YAL030W, strain snc1, stronger effect = lower value",0.96
same,normalized growth,"locus YBL061C, strain skt5, stronger effect = lower value",0.972
same,normalized growth,"locus YBR009C, strain hhf1, stronger effect = lower value",0.861 (active)
same,normalized growth,"locus YBR023C, strain chs3, stronger effect = lower value",0.937
same,normalized growth,"locus YBR171W, strain sec66, stronger effect = lower value",0.996
same,normalized growth,"locus YBR231C, strain swc5, stronger effect = lower value",0.988
same,normalized growth,"locus YBR279W, strain paf1, stronger effect = lower value",0.834 (active)
same,normalized growth,"locus YCL011C, strain gbp2, stronger effect = lower value",0.91
same,normalized growth,"locus YCL016C, strain dcc1, stronger effect = lower value",0.86 (active)
same,normalized growth,"locus YCL069W, strain vba3, stronger effect = lower value",0.842 (active)
same,normalized growth,"locus YCR088W, strain abp1, stronger effect = lower value",0.934
same,normalized growth,"locus YDL005C, strain med2, stronger effect = lower value",0.941
same,normalized growth,"locus YDL040C, strain nat1, stronger effect = lower value",0.991
same,normalized growth,"locus YDR001C, strain nth1, stronger effect = lower value",0.995
same,normalized growth,"locus YDR069C, strain doa4, stronger effect = lower value",0.803 (active)
same,normalized growth,"locus YDR137W, strain rgp1, stronger effect = lower value",0.553 (active)
same,normalized growth,"locus YDR159W, strain sac3, stronger effect = lower value",1.22 [resistant] (active)
same,normalized growth,"locus YDR195W, strain ref2",0.678 (active)
same,normalized growth,"locus YDR297W, strain sur2, stronger effect = lower value",0.978
same,normalized growth,"locus YDR334W, strain swr1, stronger effect = lower value",0.93
same,normalized growth,"locus YDR335W, strain msn5, stronger effect = lower value",0.782 (active)
same,normalized growth,"locus YDR392W, strain spt3, stronger effect = lower value",0.776
same,normalized growth,"locus YEL003W, strain gim4, stronger effect = lower value",0.895 (active)
same,normalized growth,"locus YEL037C, strain rad23, stronger effect = lower value",0.894 (active)
same,normalized growth,"locus YEL061C, strain CIN8 (second series), stronger effect = lower value",0.95
same,normalized growth,"locus YER015W, strain faa2, stronger effect = lower value",0.889 (active)
same,normalized growth,"locus YER016W, strain bim1, stronger effect = lower value",0.899 (active)
same,normalized growth,"locus YER111C, strain swi4, stronger effect = lower value",0.923
same,normalized growth,"locus YER155C, strain BEM2 (second series), stronger effect = lower value",0.767 (active)
same,normalized growth,"locus YFR010W, strain ubp6, stronger effect = lower value",0.757 (active)
same,normalized growth,"locus YGL167C, strain pmr1, stronger effect = lower value",0.918
same,normalized growth,"locus YGL173C, strain kem1, stronger effect = lower value",0.897 (active)
same,normalized growth,"locus YGL227W, strain vid30, stronger effect = lower value",0.99
same,normalized growth,"locus YGL240W, strain doc1, stronger effect = lower value",0.971
same,normalized growth,"locus YGL253W, strain hxk2, stronger effect = lower value",0.613 (active)
same,normalized growth,"locus YHR013C, strain ard1, stronger effect = lower value",0.933
same,normalized growth,"locus YHR027C, strain rpn1, stronger effect = lower value",0.911 (active)
same,normalized growth,"locus YHR030C, strain SLT2, stronger effect = lower value",0.532 (active)
same,normalized growth,"locus YHR079C, strain IRE1, stronger effect = lower value",0.45 (active)
same,normalized growth,"locus YHR142W, strain chs7, stronger effect = lower value",0.741 (active)
same,normalized growth,"locus YJL092W, strain hpr5, stronger effect = lower value",0.912 (active)
same,normalized growth,"locus YJL095W, strain BCK1 (second series), stronger effect = lower value",0.945
same,normalized growth,"locus YJL095W, strain BCK1, stronger effect = lower value",0.541 (active)
same,normalized growth,"locus YJL115W, strain asf1, stronger effect = lower value",0.941
same,normalized growth,"locus YJL129C, strain trk1, stronger effect = lower value",0.76 (active)
same,normalized growth,"locus YJL154C, strain vps35, stronger effect = lower value",0.943
same,normalized growth,"locus YJL164C, strain tpk1, stronger effect = lower value",0.865 (active)
same,normalized growth,"locus YJL166W, strain qcr8, stronger effect = lower value",0.902 (active)
same,normalized growth,"locus YJR066W, strain TOR1, stronger effect = lower value",0.407 (active)
same,normalized growth,"locus YKL160W, strain elf1, stronger effect = lower value",0.907
same,normalized growth,"locus YKR026C, strain gcn3, stronger effect = lower value",0.993
same,normalized growth,"locus YKR091W, strain srl3, stronger effect = lower value",0.975
same,normalized growth,"locus YLL001W, strain dnm1, stronger effect = lower value",0.773 (active)
same,normalized growth,"locus YLL026W, stronger effect = lower value",0.974
same,normalized growth,"locus YLL041C, strain sdh2, stronger effect = lower value",0.979
same,normalized growth,"locus YLR027C, strain aat2, stronger effect = lower value",0.956
same,normalized growth,"locus YLR113W, strain HOG1, stronger effect = lower value",0.607 (active)
same,normalized growth,"locus YLR221C, strain rsa3, stronger effect = lower value",0.697 (active)
same,normalized growth,"locus YLR258W, strain gsy2, stronger effect = lower value",0.884 (active)
same,normalized growth,"locus YLR262C, strain YPT6 (second series), stronger effect = lower value",0.528 (active)
same,normalized growth,"locus YLR320W, strain mms22, stronger effect = lower value",0.733 (active)
same,normalized growth,"locus YLR342W, strain FKS1, stronger effect = lower value",0.938
same,normalized growth,"locus YLR357W, strain rsc2, stronger effect = lower value",0.803 (active)
same,normalized growth,"locus YLR370C, strain arc18, stronger effect = lower value",0.923
same,normalized growth,"locus YLR384C, strain iki3, stronger effect = lower value",0.963
same,normalized growth,"locus YML120C, strain ndi1, stronger effect = lower value",0.92
same,normalized growth,"locus YMR058W, strain fet3, stronger effect = lower value",0.926
same,normalized growth,"locus YMR125W, strain sto1, stronger effect = lower value",0.958
same,normalized growth,"locus YMR129W, stronger effect = lower value",0.987
same,normalized growth,"locus YMR205C, strain PFK2, stronger effect = lower value",0.898
same,normalized growth,"locus YMR231W, strain pep5, stronger effect = lower value",0.942
same,normalized growth,"locus YNL071W, strain lat1, stronger effect = lower value",0.891 (active)
same,normalized growth,"locus YNL183C, strain NPR1, stronger effect = lower value",0.48 (active)
same,normalized growth,"locus YNL209W, strain ssb2, stronger effect = lower value",0.959
same,normalized growth,"locus YNL248C, strain rpa49, stronger effect = lower value",0.589 (active)
same,normalized growth,"locus YNL322C, strain KRE1 (second series), stronger effect = lower value",0.936
same,normalized growth,"locus YNR049C, strain mso1, stronger effect = lower value",0.931
same,normalized growth,"locus YOR001W, strain rrp6, stronger effect = lower value",0.257 (active)
same,normalized growth,"locus YOR070C, strain gyp1, stronger effect = lower value",0.958
same,normalized growth,"locus YOR080W, strain dia2, stronger effect = lower value",0.968
same,normalized growth,"locus YOR083W, strain WHI5, stronger effect = lower value",0.84 (active)
same,normalized growth,"locus YOR106W, strain vam3, stronger effect = lower value",0.668 (active)
same,normalized growth,"locus YOR231W, strain MKK1, stronger effect = lower value",0.41 (active)
same,normalized growth,"locus YOR265W, strain rbl2, stronger effect = lower value",0.968
same,normalized growth,"locus YOR270C, strain vph1, stronger effect = lower value",0.518 (active)
same,normalized growth,"locus YOR290C, strain snf2, stronger effect = lower value",0.723 (active)
same,normalized growth,"locus YPL051W, strain arl3, stronger effect = lower value",0.843 (active)
same,normalized growth,"locus YPL078C, strain atp4, stronger effect = lower value",0.77 (active)
same,normalized growth,"locus YPL106C, strain sse1, stronger effect = lower value",0.722 (active)
same,normalized growth,"locus YPL240C, strain hsp82, stronger effect = lower value",0.978
same,normalized growth,"locus YPL256C, strain CLN2, stronger effect = lower value",0.564 (active)

# From PubChem BioAssay AID1159580 (chemical genetic matrix, 2015)
